The panel holds about 83,000 compounds, 20% with a hit somewhere; the sample as a whole holds those more often.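 Values shown are percent growth following 48 h exposure of cells in 96-well plates to a single concentration of compound; below 10 was considered active.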 The source made the active and inactive calls.
Tests used:
Assay in all cases: NCI-60 one-dose screen, 48 h (100 = growth as untreated, 0 = no growth, -100 = all killed)
Settings in all cases: 10 µM unless noted
SR leukemia = tested on: SR leukemia
RPMI-8226 leukemia = tested on: RPMI-8226 leukemia
OVCAR-5 ovarian = tested on: OVCAR-5 ovarian
OVCAR-4 ovarian = tested on: OVCAR-4 ovarian
SK-OV-3 ovarian = tested on: SK-OV-3 ovarian
IGROV1 ovarian = tested on: IGROV1 ovarian
OVCAR-3 ovarian = tested on: OVCAR-3 ovarian
HS 578T breast = tested on: HS 578T breast
NCI/ADR-RES ovarian = tested on: NCI/ADR-RES ovarian
T-47D breast = tested on: T-47D breast
BT-549 breast = tested on: BT-549 breast
MDA-MB-435 melanoma = tested on: MDA-MB-435 melanoma
SW-620 colon = tested on: SW-620 colon
MCF7 breast = tested on: MCF7 breast
HCT-116 colon = tested on: HCT-116 colon
HCC-2998 colon = tested on: HCC-2998 colon
KM12 colon = tested on: KM12 colon
OVCAR-8 ovarian = tested on: OVCAR-8 ovarian

Measured: growth

Clc1ccc2c(NC3CCC(NC4CCCCC4)CC3)ccnc2c1 (configuration not stated)
inactive: RPMI-8226 leukemia 39.4% | OVCAR-5 ovarian 84.4% | OVCAR-4 ovarian 50% | SK-OV-3 ovarian 73.4% | IGROV1 ovarian 83.4% | OVCAR-3 ovarian 85.3% | HS 578T breast 67.5% | NCI/ADR-RES ovarian 68% | T-47D breast 48.1% | BT-549 breast 86.8% | MDA-MB-435 melanoma 26.8% | SW-620 colon 32.7% | MCF7 breast 37.8% | HCT-116 colon 35.8% | HCC-2998 colon 65.2% | KM12 colon 67.2%
active: SR leukemia -3.32%

NC(=N\N=C/c1ccc(O)cc1)/C(N)=N\N=C/c1ccc(O)cc1
inactive: SR leukemia 33.7% | RPMI-8226 leukemia 65.3% | OVCAR-8 ovarian 73.9% | OVCAR-4 ovarian 74.4% | SK-OV-3 ovarian 82.6% | IGROV1 ovarian 79.4% | OVCAR-3 ovarian 92% | HS 578T breast 99% | NCI/ADR-RES ovarian 58.5% | T-47D breast 49.6% | BT-549 breast 52.5% | MDA-MB-435 melanoma 44.7% | SW-620 colon 40.8% | MCF7 breast 66.4% | HCT-116 colon 62.2% | HCC-2998 colon 51% | KM12 colon 23.6%

COc1cc(C2CC(c3ccc4c(c3)OCO4)=NN2C=O)cc(OC)c1OC (configuration not stated)
active: OVCAR-3 ovarian -29% | HS 578T breast 8.51% | MDA-MB-435 melanoma -25.9%
inactive: SR leukemia 33.5% | RPMI-8226 leukemia 52.8% | OVCAR-8 ovarian 53.9% | OVCAR-4 ovarian 57.7% | SK-OV-3 ovarian 24.7% | NCI/ADR-RES ovarian 15.5% | BT-549 breast 40.3% | SW-620 colon 27% | MCF7 breast 16.8% | HCT-116 colon 20.6% | HCC-2998 colon 64.2% | KM12 colon 23.3%

Cc1cc(C2(c3cc(C)c(O)cc3C)OS(=O)(=O)c3ccccc32)c(C)cc1O
inactive: SR leukemia 95.3% | RPMI-8226 leukemia 92.4% | OVCAR-8 ovarian 103% | OVCAR-5 ovarian 111% | SK-OV-3 ovarian 101% | IGROV1 ovarian 107% | OVCAR-3 ovarian 107% | HS 578T breast 96.3% | NCI/ADR-RES ovarian 110% | T-47D breast 102% | MDA-MB-435 melanoma 116% | SW-620 colon 106% | MCF7 breast 78.5% | HCT-116 colon 103% | HCC-2998 colon 101% | KM12 colon 106%

N=c1ccc2nc3ccc(N)cc3sc-2c1
inactive: SR leukemia 38.2% | RPMI-8226 leukemia 30% | OVCAR-8 ovarian 13.5% | OVCAR-5 ovarian 48.1% | SK-OV-3 ovarian 58.4% | IGROV1 ovarian 40.6% | HS 578T breast 51.9% | SW-620 colon 31.7% | MCF7 breast 14.6% | HCC-2998 colon 53.2% | KM12 colon 18.1%
active: OVCAR-3 ovarian 0.418% | NCI/ADR-RES ovarian 9.73% | T-47D breast 5.98% | MDA-MB-435 melanoma -56.6% | HCT-116 colon 1.01%

COc1ccccc1CNCCCN1C(=O)c2ccc3c4c(ccc(c24)C1=O)C(=O)N(CCCNCCCCNCCCN)C3=O
active: SR leukemia -27.1% | RPMI-8226 leukemia -9.27% | OVCAR-8 ovarian 4.19% | OVCAR-4 ovarian -73.8% | SK-OV-3 ovarian 9.93% | IGROV1 ovarian -2.75% | OVCAR-3 ovarian -96.8% | HS 578T breast -25.1% | NCI/ADR-RES ovarian 4.5% | T-47D breast -36.4% | BT-549 breast -22.1% | MDA-MB-435 melanoma -13.4% | SW-620 colon -36.5% | MCF7 breast -38.4% | HCT-116 colon -2.94% | HCC-2998 colon -39% | KM12 colon -18.7%

C[n+]1c(/C=C/c2c(O)ccc3ccccc23)ccc2ccccc21
active: SR leukemia -36.2% | RPMI-8226 leukemia 3.79% | OVCAR-3 ovarian -20.5% | HCT-116 colon -13.9%
inactive: OVCAR-5 ovarian 77.3% | OVCAR-4 ovarian 28.3% | SK-OV-3 ovarian 50.6% | IGROV1 ovarian 45.2% | HS 578T breast 55.7% | NCI/ADR-RES ovarian 25.2% | T-47D breast 26.6% | BT-549 breast 27.9% | MDA-MB-435 melanoma 25.6% | SW-620 colon 17% | MCF7 breast 15.9% | HCC-2998 colon 59.8% | KM12 colon 38.7%

COc1cc2c(cc1OCCCCCn1c3ccccc3c3ccccc31)N=C[C@@H]1CCCN1C2=O
active: SR leukemia -54.5% | RPMI-8226 leukemia -39.2% | OVCAR-5 ovarian -50% | OVCAR-4 ovarian -7.21% | SK-OV-3 ovarian -47.4% | IGROV1 ovarian -68.9% | OVCAR-3 ovarian -80.5% | HS 578T breast -63.4% | NCI/ADR-RES ovarian -6.33% | T-47D breast -34.1% | BT-549 breast -61.6% | MDA-MB-435 melanoma -99.2% | SW-620 colon -79.1% | MCF7 breast -30.9% | HCT-116 colon -75.8% | HCC-2998 colon -94.8% | KM12 colon -11.4%

Nc1ccc(C(=O)CSc2nc3ccccc3[nH]2)cc1
inactive: SR leukemia 110% | RPMI-8226 leukemia 103% | OVCAR-5 ovarian 102% | OVCAR-4 ovarian 110% | SK-OV-3 ovarian 105% | IGROV1 ovarian 112% | OVCAR-3 ovarian 107% | HS 578T breast 109% | NCI/ADR-RES ovarian 99.3% | T-47D breast 109% | BT-549 breast 94.5% | MDA-MB-435 melanoma 96.1% | SW-620 colon 101% | MCF7 breast 92.9% | HCT-116 colon 97.3% | HCC-2998 colon 100% | KM12 colon 103%

N#Cc1c(Nc2ccccc2)nc2n(c1=O)-c1ccccc1Sc1ccccc1-2
inactive: SR leukemia 59.6% | RPMI-8226 leukemia 66.7% | OVCAR-5 ovarian 110% | OVCAR-4 ovarian 58.4% | SK-OV-3 ovarian 94.8% | IGROV1 ovarian 64.1% | OVCAR-3 ovarian 69.4% | HS 578T breast 97.9% | NCI/ADR-RES ovarian 85.5% | T-47D breast 55.9% | BT-549 breast 82.3% | MDA-MB-435 melanoma 82.8% | SW-620 colon 99.2% | HCT-116 colon 82.9% | HCC-2998 colon 102% | KM12 colon 97.9%

c1coc(CNc2ccnc(Nc3ccc(OCCN4CCCCC4)cc3)n2)c1
inactive: SR leukemia 61.5% | RPMI-8226 leukemia 71.1% | OVCAR-5 ovarian 97% | OVCAR-4 ovarian 87.6% | SK-OV-3 ovarian 103% | IGROV1 ovarian 98.1% | OVCAR-3 ovarian 90.1% | HS 578T breast 80.9% | NCI/ADR-RES ovarian 104% | T-47D breast 91.2% | BT-549 breast 97.5% | MDA-MB-435 melanoma 95.5% | SW-620 colon 98.7% | MCF7 breast 71.4% | HCT-116 colon 68.4% | HCC-2998 colon 99.5% | KM12 colon 84.8%

COc1ccc2c(c1)NC1=C(C(=O)OC1)C2c1cc(OC)c2c(c1)OCO2 (configuration not stated)
active: SR leukemia 2.24% | OVCAR-3 ovarian -44.9% | NCI/ADR-RES ovarian 1.91% | MDA-MB-435 melanoma -14.7% | HCT-116 colon 6.69% | KM12 colon 2.35%
inactive: RPMI-8226 leukemia 25.1% | OVCAR-8 ovarian 20.7% | OVCAR-4 ovarian 46% | SK-OV-3 ovarian 13% | IGROV1 ovarian 24.4% | HS 578T breast 14% | T-47D breast 53.8% | BT-549 breast 32.4% | SW-620 colon 21.2% | MCF7 breast 17.9% | HCC-2998 colon 11.3%

CN1CCN(Cc2ccc(NC(=O)c3cncc(C#Cc4cnc(N)c5cnccc45)c3)cc2C(F)(F)F)CC1
active: RPMI-8226 leukemia -16.7% | OVCAR-5 ovarian 2.45% | SK-OV-3 ovarian -26.8% | IGROV1 ovarian -8.29% | HS 578T breast -18% | MDA-MB-435 melanoma -9.64% | SW-620 colon -10.9% | HCT-116 colon 0.743% | KM12 colon 3.81%
inactive: SR leukemia 11% | OVCAR-4 ovarian 11.9% | OVCAR-3 ovarian 35.7% | NCI/ADR-RES ovarian 65.9% | T-47D breast 22.8% | BT-549 breast 27.4% | MCF7 breast 25.3% | HCC-2998 colon 19.9%

Fc1ccccc1-c1nc(-c2nc3cc(Cl)c(Cl)cc3[nH]2)c2ccccn12
active: OVCAR-4 ovarian 1.61%
inactive: SR leukemia 20.7% | RPMI-8226 leukemia 74.7% | OVCAR-8 ovarian 68.4% | SK-OV-3 ovarian 83.7% | IGROV1 ovarian 21.9% | OVCAR-3 ovarian 70.5% | HS 578T breast 44% | NCI/ADR-RES ovarian 76% | T-47D breast 31.5% | BT-549 breast 88.9% | MDA-MB-435 melanoma 73.6% | SW-620 colon 80.2% | MCF7 breast 40.5% | HCT-116 colon 37.7% | HCC-2998 colon 96.2% | KM12 colon 80.5%

COc1ccc(/C=C(\C#N)c2cc(OC)c3c(c2)OCO3)cc1
inactive: RPMI-8226 leukemia 28.6% | OVCAR-8 ovarian 24.3% | OVCAR-4 ovarian 39% | IGROV1 ovarian 16.3% | HS 578T breast 28.5% | T-47D breast 62.3% | BT-549 breast 30.9% | SW-620 colon 24.4% | HCC-2998 colon 15.7%
active: SR leukemia 1.82% | SK-OV-3 ovarian 8.7% | OVCAR-3 ovarian -42.7% | NCI/ADR-RES ovarian 7.74% | MDA-MB-435 melanoma -17.6% | HCT-116 colon 6.05% | KM12 colon 5.15%

CCN(CC)CCC(CNc1ccnc2cc(Cl)ccc12)c1ccccc1 (configuration not stated)
active: MDA-MB-435 melanoma -2.6%
inactive: SR leukemia 20.5% | RPMI-8226 leukemia 59.3% | OVCAR-5 ovarian 87.9% | SK-OV-3 ovarian 85.6% | IGROV1 ovarian 80.2% | OVCAR-3 ovarian 79.9% | HS 578T breast 46.8% | NCI/ADR-RES ovarian 83.2% | T-47D breast 71% | SW-620 colon 62.3% | MCF7 breast 26.3% | HCT-116 colon 28.3% | HCC-2998 colon 68.2% | KM12 colon 84.1%

Cc1ccc(C(=O)NCCCNc2nccc(-n3ccc4cccnc43)n2)cc1
inactive: SR leukemia 92.7% | OVCAR-8 ovarian 100% | OVCAR-5 ovarian 89.8% | OVCAR-4 ovarian 96.3% | SK-OV-3 ovarian 106% | IGROV1 ovarian 88.6% | OVCAR-3 ovarian 105% | HS 578T breast 101% | NCI/ADR-RES ovarian 92.3% | T-47D breast 90.6% | MDA-MB-435 melanoma 104% | SW-620 colon 109% | MCF7 breast 103% | HCT-116 colon 93.7% | HCC-2998 colon 109% | KM12 colon 103%

CC12CCCC(CC(=O)c3[nH]c4ccccc4c31)C2 (configuration not stated)
active: OVCAR-3 ovarian -26.1% | NCI/ADR-RES ovarian 5.24% | MDA-MB-435 melanoma -46.9%
inactive: SR leukemia 15.5% | OVCAR-8 ovarian 31.1% | OVCAR-5 ovarian 34.6% | OVCAR-4 ovarian 60.7% | SK-OV-3 ovarian 53.4% | IGROV1 ovarian 24.6% | HS 578T breast 12.8% | T-47D breast 24.1% | SW-620 colon 22.2% | MCF7 breast 21.1% | HCT-116 colon 22.7% | HCC-2998 colon 43.5% | KM12 colon 26.7%

C1=Cc2ccccc2N(c2nnc(-c3ccccc3)o2)c2ccccc21
inactive: SR leukemia 32.3% | OVCAR-8 ovarian 95.4% | OVCAR-5 ovarian 98.2% | OVCAR-4 ovarian 92.1% | SK-OV-3 ovarian 114% | IGROV1 ovarian 92.9% | OVCAR-3 ovarian 107% | HS 578T breast 102% | NCI/ADR-RES ovarian 92.2% | T-47D breast 100% | MDA-MB-435 melanoma 87.9% | SW-620 colon 99.9% | MCF7 breast 87.6% | HCT-116 colon 66.6% | HCC-2998 colon 121% | KM12 colon 92.3%

Source: PubChem BioAssay (NCI)
